In ChEMBL document CHEMBL2218924, “A broad activity screen in support of a chemogenomic map for kinase signalling research and drug discovery” (Biochem J, 2013):

Experiments:
[1] = molecular target: T1, Ephrin type-A receptor 3 (Homo sapiens) (UniProt P29320); settings: at 10 µM
T1 sequence (whole entry): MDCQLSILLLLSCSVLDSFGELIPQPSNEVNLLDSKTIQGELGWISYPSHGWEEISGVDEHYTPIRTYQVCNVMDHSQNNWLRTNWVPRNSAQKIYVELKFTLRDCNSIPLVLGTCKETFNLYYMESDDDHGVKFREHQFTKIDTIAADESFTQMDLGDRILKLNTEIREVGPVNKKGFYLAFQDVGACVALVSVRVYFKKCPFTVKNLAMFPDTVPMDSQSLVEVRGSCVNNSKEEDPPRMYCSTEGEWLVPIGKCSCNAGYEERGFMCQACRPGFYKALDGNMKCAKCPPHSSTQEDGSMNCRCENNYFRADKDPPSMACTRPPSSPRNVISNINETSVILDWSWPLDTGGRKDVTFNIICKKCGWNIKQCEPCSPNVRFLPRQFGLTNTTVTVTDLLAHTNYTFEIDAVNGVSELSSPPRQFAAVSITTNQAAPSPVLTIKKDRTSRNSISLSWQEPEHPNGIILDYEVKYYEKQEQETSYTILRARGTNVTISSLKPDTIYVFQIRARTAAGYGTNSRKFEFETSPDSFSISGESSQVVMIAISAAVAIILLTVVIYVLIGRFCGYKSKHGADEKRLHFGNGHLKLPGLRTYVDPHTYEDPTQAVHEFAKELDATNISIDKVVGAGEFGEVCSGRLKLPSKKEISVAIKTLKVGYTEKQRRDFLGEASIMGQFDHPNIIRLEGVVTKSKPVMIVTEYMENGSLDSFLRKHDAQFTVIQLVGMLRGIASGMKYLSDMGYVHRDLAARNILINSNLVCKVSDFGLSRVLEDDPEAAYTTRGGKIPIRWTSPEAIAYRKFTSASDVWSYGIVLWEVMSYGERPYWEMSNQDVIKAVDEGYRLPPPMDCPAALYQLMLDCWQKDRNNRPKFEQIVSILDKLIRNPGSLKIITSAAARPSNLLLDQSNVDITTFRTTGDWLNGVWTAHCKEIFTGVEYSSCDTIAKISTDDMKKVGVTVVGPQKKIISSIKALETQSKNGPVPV

[2] = molecular target: Ephrin type-A receptor 4 (Homo sapiens) (UniProt P54764); settings: at 1 µM
[3] = molecular target: Ephrin type-A receptor 4 (Homo sapiens) (UniProt P54764); settings: at 10 µM
[4] = molecular target: Ephrin type-A receptor 5 (Homo sapiens) (UniProt P54756); settings: at 1 µM
[5] = molecular target: Ephrin type-A receptor 5 (Homo sapiens) (UniProt P54756); settings: at 10 µM
[6] = molecular target: Ephrin type-A receptor 7 (Homo sapiens) (UniProt Q15375); settings: at 1 µM
[7] = molecular target: Ephrin type-A receptor 7 (Homo sapiens) (UniProt Q15375); settings: at 10 µM
[8] = molecular target: T2, Ephrin type-A receptor 8 (Homo sapiens) (UniProt P29322); settings: at 1 µM
T2 sequence (whole entry): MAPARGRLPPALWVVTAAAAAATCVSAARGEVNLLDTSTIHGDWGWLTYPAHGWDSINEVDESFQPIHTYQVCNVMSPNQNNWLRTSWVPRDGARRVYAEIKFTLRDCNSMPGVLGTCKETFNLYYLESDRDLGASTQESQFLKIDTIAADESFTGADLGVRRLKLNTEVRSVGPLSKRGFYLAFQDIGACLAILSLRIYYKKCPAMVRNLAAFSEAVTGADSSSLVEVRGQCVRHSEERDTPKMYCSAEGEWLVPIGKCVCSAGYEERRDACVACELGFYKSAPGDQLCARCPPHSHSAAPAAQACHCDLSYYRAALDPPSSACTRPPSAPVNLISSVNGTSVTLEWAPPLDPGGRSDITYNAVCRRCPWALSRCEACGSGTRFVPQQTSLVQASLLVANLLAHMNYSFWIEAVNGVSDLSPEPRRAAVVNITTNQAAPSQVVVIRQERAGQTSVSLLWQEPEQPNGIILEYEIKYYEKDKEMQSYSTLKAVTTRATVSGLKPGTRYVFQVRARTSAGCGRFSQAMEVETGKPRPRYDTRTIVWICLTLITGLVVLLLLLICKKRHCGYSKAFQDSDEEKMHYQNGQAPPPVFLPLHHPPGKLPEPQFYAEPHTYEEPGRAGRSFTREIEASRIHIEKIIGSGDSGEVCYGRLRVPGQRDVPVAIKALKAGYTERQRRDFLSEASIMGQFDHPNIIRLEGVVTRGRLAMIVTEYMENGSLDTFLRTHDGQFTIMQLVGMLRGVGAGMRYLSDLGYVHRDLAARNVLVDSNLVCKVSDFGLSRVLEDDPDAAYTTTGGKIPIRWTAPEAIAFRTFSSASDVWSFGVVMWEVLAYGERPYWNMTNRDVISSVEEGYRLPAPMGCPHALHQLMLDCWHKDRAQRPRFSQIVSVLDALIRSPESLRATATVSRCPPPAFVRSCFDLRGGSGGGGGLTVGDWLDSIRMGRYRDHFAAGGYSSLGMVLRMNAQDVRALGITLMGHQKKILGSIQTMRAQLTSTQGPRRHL

[9] = molecular target: T2, Ephrin type-A receptor 8 (Homo sapiens); settings: at 10 µM
[10] = molecular target: T3, Ephrin type-B receptor 1 (Homo sapiens) (UniProt P54762); settings: at 1 µM
T3 sequence (whole entry): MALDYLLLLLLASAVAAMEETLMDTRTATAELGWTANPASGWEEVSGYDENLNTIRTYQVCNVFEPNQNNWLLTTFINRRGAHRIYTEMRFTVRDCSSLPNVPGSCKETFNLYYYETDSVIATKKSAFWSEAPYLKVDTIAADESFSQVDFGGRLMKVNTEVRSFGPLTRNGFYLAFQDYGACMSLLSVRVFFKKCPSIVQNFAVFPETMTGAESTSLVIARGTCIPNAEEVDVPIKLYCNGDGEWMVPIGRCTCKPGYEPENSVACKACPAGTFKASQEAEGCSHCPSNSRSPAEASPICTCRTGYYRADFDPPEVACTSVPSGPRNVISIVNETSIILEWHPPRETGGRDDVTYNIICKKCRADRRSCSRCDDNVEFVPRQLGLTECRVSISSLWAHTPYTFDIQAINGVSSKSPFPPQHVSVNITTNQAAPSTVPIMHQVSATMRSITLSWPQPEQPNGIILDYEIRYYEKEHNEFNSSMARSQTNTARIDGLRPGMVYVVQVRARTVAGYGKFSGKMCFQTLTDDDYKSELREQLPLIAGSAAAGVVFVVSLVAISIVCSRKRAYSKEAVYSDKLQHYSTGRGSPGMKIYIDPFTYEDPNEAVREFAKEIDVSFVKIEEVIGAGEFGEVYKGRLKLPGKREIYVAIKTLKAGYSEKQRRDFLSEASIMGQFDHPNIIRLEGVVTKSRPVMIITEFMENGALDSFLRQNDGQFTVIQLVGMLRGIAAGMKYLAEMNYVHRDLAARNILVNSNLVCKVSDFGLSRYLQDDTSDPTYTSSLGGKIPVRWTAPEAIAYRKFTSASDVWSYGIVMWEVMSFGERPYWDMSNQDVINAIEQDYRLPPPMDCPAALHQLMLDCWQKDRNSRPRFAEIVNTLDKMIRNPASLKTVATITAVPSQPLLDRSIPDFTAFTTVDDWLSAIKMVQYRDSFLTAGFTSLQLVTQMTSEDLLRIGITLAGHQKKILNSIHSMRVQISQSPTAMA

[11] = molecular target: T3, Ephrin type-B receptor 1 (Homo sapiens); settings: at 10 µM
[12] = molecular target: T4, Ephrin type-B receptor 2 (Homo sapiens) (UniProt P29323); settings: at 1 µM
T4 sequence (whole entry): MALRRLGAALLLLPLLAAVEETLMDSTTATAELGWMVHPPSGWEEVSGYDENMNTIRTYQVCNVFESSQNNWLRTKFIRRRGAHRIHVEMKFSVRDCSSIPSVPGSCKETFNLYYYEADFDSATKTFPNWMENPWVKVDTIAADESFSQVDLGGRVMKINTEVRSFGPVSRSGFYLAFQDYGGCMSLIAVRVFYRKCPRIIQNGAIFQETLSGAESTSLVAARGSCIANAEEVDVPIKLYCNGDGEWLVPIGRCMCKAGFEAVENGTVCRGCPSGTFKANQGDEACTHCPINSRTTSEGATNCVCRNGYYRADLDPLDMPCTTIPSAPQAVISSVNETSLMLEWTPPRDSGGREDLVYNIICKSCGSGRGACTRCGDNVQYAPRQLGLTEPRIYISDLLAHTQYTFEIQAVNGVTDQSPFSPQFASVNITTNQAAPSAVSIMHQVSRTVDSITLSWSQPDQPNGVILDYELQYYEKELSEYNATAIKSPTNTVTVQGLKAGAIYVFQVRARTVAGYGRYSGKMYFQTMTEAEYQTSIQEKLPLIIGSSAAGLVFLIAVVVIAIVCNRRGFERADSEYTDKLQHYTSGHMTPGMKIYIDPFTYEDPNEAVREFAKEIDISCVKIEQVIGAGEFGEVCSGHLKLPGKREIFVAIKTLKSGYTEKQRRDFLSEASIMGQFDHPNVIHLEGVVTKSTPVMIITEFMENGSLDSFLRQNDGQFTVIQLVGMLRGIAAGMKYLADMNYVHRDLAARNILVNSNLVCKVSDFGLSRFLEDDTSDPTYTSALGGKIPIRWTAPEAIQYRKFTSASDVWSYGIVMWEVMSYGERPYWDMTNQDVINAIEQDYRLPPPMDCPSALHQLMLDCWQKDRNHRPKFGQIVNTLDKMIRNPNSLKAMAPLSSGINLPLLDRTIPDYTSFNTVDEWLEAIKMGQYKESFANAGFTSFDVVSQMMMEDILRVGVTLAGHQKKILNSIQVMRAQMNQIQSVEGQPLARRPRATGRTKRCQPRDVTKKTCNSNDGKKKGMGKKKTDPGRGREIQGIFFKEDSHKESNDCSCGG

[13] = molecular target: T4, Ephrin type-B receptor 2 (Homo sapiens); settings: at 10 µM
[14] = molecular target: T5, Ephrin type-B receptor 3 (Homo sapiens) (UniProt P54753); settings: at 1 µM
T5 sequence (whole entry): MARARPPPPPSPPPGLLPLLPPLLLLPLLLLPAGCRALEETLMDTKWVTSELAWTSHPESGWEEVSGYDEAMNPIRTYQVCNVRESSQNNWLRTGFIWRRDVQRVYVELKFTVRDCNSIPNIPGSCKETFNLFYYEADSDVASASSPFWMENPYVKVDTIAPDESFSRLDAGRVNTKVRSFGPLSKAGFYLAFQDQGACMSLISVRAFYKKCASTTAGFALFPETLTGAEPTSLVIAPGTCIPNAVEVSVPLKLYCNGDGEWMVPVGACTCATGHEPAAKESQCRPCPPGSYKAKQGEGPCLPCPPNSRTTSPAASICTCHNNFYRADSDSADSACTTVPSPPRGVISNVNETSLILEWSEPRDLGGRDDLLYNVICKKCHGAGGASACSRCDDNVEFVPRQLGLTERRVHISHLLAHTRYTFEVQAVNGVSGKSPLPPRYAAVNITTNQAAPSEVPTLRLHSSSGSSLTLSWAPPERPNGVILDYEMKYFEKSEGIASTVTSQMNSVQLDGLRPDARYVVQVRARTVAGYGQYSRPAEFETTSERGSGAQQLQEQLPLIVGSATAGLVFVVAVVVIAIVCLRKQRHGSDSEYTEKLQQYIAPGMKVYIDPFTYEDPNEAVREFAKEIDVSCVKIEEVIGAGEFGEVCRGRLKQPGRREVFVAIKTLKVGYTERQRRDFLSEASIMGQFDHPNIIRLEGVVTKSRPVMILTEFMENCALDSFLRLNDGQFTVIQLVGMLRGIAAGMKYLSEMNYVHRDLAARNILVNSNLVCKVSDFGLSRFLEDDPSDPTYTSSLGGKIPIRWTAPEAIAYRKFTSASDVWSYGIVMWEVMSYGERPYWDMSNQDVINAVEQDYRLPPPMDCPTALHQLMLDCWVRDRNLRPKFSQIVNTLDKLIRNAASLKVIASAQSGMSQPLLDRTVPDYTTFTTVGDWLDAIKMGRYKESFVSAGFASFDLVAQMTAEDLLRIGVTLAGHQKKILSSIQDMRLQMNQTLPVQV

[15] = molecular target: T5, Ephrin type-B receptor 3 (Homo sapiens); settings: at 10 µM
[16] = molecular target: T6, Ephrin type-B receptor 4 (Homo sapiens) (UniProt P54760); settings: at 1 µM
T6 sequence (whole entry): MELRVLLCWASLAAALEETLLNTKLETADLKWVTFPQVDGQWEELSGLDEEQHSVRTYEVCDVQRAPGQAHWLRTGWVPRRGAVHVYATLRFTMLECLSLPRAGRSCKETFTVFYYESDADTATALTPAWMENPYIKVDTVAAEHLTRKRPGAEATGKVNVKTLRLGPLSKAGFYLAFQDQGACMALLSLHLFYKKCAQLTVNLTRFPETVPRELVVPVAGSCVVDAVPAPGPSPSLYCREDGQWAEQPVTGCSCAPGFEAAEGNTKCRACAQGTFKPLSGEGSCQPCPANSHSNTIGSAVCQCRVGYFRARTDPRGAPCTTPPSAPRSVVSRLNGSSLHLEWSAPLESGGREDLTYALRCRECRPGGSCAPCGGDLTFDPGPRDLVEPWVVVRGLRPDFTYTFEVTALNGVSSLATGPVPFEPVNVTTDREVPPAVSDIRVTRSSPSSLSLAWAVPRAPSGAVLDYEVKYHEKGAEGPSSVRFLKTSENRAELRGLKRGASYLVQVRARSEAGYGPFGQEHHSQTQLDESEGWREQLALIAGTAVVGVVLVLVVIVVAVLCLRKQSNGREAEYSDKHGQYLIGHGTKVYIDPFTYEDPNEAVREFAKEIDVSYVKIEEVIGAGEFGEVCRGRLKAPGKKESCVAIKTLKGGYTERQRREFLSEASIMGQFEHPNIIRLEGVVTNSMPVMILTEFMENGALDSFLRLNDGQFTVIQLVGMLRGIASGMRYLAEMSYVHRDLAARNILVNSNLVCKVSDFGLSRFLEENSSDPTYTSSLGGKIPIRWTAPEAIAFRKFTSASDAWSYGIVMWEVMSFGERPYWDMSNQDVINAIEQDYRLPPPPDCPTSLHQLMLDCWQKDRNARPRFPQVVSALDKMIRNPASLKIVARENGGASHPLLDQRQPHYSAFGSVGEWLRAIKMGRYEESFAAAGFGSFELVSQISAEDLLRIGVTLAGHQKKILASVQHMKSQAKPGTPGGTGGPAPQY

[17] = molecular target: T6, Ephrin type-B receptor 4 (Homo sapiens); settings: at 10 µM
[18] = molecular target: Receptor tyrosine-protein kinase erbB-4 (Homo sapiens) (UniProt Q15303); settings: at 1 µM
[19] = molecular target: Receptor tyrosine-protein kinase erbB-4 (Homo sapiens) (UniProt Q15303); settings: at 10 µM
[20] = molecular target: Focal adhesion kinase 1 (Homo sapiens) (UniProt Q05397); settings: at 1 µM

Sequence of Ephrin type-A receptor 4 (Homo sapiens) (P54764 whole entry): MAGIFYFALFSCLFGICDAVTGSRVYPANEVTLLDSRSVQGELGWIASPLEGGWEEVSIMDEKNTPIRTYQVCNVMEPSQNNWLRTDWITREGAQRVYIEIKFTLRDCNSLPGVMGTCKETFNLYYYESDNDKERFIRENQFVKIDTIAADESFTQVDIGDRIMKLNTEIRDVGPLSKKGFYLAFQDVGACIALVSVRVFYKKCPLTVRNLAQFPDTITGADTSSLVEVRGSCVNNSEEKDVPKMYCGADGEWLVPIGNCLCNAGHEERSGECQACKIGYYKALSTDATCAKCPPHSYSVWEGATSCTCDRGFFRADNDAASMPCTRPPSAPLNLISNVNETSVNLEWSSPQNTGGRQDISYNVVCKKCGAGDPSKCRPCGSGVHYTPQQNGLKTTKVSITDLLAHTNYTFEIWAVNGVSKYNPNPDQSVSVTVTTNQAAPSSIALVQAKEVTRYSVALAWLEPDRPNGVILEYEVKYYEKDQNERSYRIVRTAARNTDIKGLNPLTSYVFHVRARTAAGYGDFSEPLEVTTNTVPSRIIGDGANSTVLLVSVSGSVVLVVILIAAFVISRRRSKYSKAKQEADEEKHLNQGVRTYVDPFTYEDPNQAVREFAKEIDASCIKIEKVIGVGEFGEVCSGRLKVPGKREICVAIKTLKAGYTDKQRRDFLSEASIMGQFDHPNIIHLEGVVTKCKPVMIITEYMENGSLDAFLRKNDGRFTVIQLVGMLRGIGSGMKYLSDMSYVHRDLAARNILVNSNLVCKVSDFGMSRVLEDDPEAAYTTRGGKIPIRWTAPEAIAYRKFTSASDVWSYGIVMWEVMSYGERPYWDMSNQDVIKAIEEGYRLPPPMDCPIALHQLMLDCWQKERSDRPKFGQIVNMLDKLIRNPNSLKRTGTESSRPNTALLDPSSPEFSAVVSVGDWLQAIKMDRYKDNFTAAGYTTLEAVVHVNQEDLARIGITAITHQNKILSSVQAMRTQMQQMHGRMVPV
Sequence of Ephrin type-A receptor 7 (Homo sapiens) (Q15375 28-998 limits assumed): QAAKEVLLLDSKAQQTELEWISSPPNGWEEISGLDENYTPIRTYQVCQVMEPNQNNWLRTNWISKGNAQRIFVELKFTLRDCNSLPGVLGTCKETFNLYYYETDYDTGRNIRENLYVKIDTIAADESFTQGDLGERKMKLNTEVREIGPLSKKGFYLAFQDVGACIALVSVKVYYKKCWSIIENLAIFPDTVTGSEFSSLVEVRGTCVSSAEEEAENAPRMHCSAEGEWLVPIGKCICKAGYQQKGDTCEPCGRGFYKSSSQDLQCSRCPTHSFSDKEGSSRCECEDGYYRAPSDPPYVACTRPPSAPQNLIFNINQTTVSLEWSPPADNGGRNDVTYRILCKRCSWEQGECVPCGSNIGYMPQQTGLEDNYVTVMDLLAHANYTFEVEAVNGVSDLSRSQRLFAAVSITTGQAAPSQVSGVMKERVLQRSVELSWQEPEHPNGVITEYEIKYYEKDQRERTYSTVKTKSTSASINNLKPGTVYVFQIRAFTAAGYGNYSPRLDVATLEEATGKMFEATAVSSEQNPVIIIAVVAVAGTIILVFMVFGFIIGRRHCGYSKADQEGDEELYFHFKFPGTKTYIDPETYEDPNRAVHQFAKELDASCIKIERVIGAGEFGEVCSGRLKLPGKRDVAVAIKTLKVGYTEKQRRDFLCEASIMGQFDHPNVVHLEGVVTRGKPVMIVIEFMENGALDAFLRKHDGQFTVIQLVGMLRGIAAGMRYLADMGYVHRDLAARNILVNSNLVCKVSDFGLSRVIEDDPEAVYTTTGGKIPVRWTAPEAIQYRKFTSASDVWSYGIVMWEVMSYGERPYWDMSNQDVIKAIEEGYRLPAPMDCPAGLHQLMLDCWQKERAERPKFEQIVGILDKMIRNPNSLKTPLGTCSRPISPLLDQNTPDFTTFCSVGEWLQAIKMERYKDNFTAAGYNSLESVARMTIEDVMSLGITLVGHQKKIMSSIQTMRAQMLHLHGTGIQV
Sequence of Receptor tyrosine-protein kinase erbB-4 (Homo sapiens) (Q15303 whole entry): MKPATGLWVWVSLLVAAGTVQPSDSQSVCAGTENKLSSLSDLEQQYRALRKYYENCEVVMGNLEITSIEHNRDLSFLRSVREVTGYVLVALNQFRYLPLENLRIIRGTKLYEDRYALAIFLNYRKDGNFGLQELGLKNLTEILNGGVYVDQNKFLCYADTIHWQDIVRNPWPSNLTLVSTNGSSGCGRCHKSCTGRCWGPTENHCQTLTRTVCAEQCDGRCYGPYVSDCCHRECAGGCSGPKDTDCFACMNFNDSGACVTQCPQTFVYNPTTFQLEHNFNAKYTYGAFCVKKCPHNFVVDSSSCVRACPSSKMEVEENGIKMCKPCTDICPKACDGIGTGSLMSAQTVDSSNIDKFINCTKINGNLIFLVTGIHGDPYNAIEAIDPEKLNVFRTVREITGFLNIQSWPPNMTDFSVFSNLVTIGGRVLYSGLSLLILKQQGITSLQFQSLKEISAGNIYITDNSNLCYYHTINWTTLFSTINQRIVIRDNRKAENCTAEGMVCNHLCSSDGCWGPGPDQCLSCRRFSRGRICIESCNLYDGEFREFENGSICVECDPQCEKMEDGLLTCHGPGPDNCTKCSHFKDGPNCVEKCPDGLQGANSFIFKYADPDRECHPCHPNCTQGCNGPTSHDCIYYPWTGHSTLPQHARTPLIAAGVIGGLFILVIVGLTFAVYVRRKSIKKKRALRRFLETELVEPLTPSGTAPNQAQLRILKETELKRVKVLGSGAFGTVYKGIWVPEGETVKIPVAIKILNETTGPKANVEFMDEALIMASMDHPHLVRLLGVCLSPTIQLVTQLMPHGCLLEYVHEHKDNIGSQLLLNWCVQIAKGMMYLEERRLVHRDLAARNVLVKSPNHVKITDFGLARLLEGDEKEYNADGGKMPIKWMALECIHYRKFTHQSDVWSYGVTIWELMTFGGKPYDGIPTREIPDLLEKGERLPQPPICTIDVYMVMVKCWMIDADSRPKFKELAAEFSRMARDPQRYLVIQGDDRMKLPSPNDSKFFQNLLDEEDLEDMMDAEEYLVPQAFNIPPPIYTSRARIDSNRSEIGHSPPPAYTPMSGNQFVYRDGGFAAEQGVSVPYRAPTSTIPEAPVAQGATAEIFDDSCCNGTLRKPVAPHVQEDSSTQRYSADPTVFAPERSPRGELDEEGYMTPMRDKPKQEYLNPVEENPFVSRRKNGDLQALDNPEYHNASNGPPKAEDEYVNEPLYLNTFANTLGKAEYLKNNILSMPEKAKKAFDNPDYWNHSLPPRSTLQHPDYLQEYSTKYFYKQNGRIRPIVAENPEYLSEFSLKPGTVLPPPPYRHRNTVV
Sequence of Ephrin type-A receptor 5 (Homo sapiens) (P54756 whole entry): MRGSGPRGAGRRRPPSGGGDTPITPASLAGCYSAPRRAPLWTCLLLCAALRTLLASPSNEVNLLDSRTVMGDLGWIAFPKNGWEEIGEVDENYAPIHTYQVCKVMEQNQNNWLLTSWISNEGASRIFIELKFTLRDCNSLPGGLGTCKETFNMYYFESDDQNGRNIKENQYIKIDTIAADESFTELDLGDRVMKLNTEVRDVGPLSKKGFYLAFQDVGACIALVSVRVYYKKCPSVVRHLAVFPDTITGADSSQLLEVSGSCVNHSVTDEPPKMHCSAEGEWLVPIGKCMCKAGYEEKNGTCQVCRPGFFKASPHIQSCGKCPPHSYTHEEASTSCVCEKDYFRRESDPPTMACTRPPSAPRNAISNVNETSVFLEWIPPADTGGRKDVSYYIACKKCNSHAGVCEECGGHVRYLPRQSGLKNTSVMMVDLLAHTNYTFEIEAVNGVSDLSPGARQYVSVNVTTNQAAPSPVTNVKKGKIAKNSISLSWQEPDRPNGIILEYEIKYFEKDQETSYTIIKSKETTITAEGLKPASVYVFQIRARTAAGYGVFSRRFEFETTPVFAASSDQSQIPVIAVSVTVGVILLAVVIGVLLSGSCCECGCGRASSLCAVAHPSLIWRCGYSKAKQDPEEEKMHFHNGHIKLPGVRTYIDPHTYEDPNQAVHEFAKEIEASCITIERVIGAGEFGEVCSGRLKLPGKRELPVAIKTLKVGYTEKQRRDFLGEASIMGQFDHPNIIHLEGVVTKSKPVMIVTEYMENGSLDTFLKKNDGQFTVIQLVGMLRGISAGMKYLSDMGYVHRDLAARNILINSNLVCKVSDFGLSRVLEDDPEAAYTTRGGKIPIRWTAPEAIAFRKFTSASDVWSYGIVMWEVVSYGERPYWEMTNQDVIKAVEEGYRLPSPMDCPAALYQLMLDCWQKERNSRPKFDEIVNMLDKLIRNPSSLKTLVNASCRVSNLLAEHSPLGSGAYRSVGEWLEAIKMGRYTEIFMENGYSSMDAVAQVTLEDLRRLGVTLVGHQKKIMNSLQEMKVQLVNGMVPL

CCOc1cc2ncnc(Nc3cccc(Br)c3)c2cc1OCC
residual activity [1]: 22%
residual activity [2]: 86%
residual activity [3]: 31%
residual activity [4]: 50%
residual activity [5]: 9%
residual activity [6]: 48%
residual activity [7]: 7%
residual activity [8]: 54%
residual activity [9]: 20%
residual activity [10]: 48%
residual activity [11]: 5%
residual activity [12]: 46%
residual activity [13]: 0%
residual activity [14]: 108% (inactive)
residual activity [15]: 126%
residual activity [16]: 19%
residual activity [17]: -1%
residual activity [18]: 10%
residual activity [19]: -4%
residual activity [20]: 139%
